From PubChem BioAssay AID1259350 (ICCB-Longwood Screening Facility, Harvard Medical School, 2017) come the findings set out here.

The structures appear in SMILES notation. The list shows a part of the results. Values without a mark were called inactive. Active and inactive are the calls of the source.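 The calls were made as follows: active = inhibition score of 15 or more, meaning 100 minus mean polarization as percent of control over three replicates; inactive = the rest.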

Chain of Guanine nucleotide-binding protein G(i) subunit alpha-3 (Rattus norvegicus) (P08753 whole entry, looked up): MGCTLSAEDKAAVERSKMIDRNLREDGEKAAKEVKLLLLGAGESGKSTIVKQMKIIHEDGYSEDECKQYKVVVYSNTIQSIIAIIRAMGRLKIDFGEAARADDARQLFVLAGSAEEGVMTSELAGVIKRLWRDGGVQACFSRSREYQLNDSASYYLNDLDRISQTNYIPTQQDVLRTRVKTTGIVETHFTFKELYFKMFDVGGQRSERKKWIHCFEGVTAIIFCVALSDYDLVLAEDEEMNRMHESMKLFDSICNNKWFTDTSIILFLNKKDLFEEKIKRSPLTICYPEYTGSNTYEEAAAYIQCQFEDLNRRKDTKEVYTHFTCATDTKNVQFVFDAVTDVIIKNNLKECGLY

This assay has as its target Guanine nucleotide-binding protein G(i) subunit alpha-3 (Rattus norvegicus) (UniProt P08753). The experiment in a line: GIV-Galphai3 interaction disruptors, retest – biochemical, fluorescence polarization, FITC-GIV peptide, rat Galphai3, confirmation (AID 1259350).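 Also: lower mP means peptide displaced from Galphai3 so more inhibition.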 The following applies: FITC-GIV peptide binding to Galphai3, fluorescence polarization; at 100 µM; stronger effect = lower value.
In the case of `CCC(=O)N1CCc2cc(N3CC(C(=O)N4CCN(C(C)C)CC4)CC3=O)ccc21` (stereo not given), the fluorescence polarization was 64.3 mP (active).

In the case of `COC1=C(N2CCOCC2)C(=O)c2ccccc2C1=O`, the fluorescence polarization was 68 mP.

With `O=C(NN=c1c(=O)c2ccccc2c1=O)c1ccncc1`, the fluorescence polarization was 66.7 mP.

For the compound `Cc1ccc(N2C(=O)/C(=C/c3ccc(OCC(=O)O)c(Br)c3)C(=O)NC2=S)cc1`, the fluorescence polarization was 60.7 mP (active).

As for `N#CSc1cc(SC#N)c(N)nc1N`, the fluorescence polarization was 25.2 mP (active).

Take `COC(=O)Cn1nc2c(-c3nc(-c4ccc(Cl)cc4)no3)cccn2c1=O`: the fluorescence polarization was 83.1 mP.

With `CCOC(=O)C1=C(C)N(c2ccc(OC)cc2)C(=O)/C1=C\c1ccco1`, the fluorescence polarization is 77.8 mP.

For the compound `CCOC(=O)c1nc2cc(C)c(C)cc2nc1NC1CCCCC1`, the fluorescence polarization was 88.9 mP.

With `O=C(O)CCC(C(=O)O)N1C(=O)/C(=C\c2ccco2)SC1=S` (stereo not given), the fluorescence polarization is 41.8 mP (active).

In the case of `Cc1nn(-c2ccccc2)c2sc(-c3noc(-c4ccccc4F)n3)cc12`, the fluorescence polarization was 78.5 mP.

In the case of `COc1ccccc1CNc1ncc2nc(-c3ccccc3)oc2n1`, the fluorescence polarization is 63.8 mP.

Take `CC(=O)Nc1ccc(Nc2c3c4c(cccc4[nH]c2=O)C(=O)c2ccccc2-3)cc1`: the fluorescence polarization is 39.3 mP (active).

On to `Cn1cccc1/C=C1\C(=O)NC(=S)N(c2ccccc2)C1=O`, for which the fluorescence polarization is 51.3 mP (active).

With `COc1ccc(Nc2cc(C(=O)NCCCN(C)c3ccccc3)c3ccccc3n2)c(OC)c1`, the fluorescence polarization is 84 mP.

As to `CC1=NOC(=O)C1C(c1cccc(Br)c1)c1c(C)[nH]n(-c2ccccc2)c1=O` (stereo not given), the fluorescence polarization was 37.2 mP (active).
